Experimental data published in PubChem BioAssay (NCATS).
Several values for one entry are separate records, joined by “and”; a condition that tells them apart may be missing. Equal values may be shown once. Results filed as inconclusive are left out. Activity calls are given as the source filed them. Unless noted, calls follow the shape of the dose curve; as a rule, active = well fitted curve in the direction sought with a large enough effect; inconclusive = small, poorly fitted or top-dose-only effect, or another doubt; inactive = no such curve, though single readings can be large; an effect the other way counts as inactive or inconclusive.

Tests used:
[1] = molecular target: Cellular tumor antigen p53 (Homo sapiens) (UniProt P04637); assay: Primary qHTS for small molecule compounds that upregulate eGFP-tagged delta133p53alpha (in N-terminal) cells. (AID 2060322); conditions: NCI-H358 eGFP-delta133p53alpha fluorescence, 24 h; activation: active compounds read high; also: nearly all actives have a fitted effect of over 75% in size; also: potency is read from the fitted curve at half-maximal effect;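 as to activation: cells pre-induced with doxycycline then dosed without doxycycline; series mostly up to about 56 µM; 0% = DMSO vehicle and 100% = reference activator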
How it was run: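 NCI-H358 cells pre-induced 24 h with 10 ng/ml doxycycline for eGFP-delta133p53alpha, plated dox-free and exposed 24 h at 37C to titrated compounds. Fixed, Hoechst-stained; gated GFP peak intensity by laser scanning cytometry, normalized to DMSO (0%) and 57.5 uM 5-azacytidine (100%).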

[2] = molecular target: Aldehyde dehydrogenase, mitochondrial (Homo sapiens) (UniProt P05091); assay: qHTS for Inhibitors of the Aldehyde Dehydrogenase Family (ALDH2) Validation screens (AID 2061302; active = well fitted inhibition curve with a large enough effect; title and protocol of this record describe different tests;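 also: plate controls were DMSO vehicle for no effect and maximal DPI positive control response for full effect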)
[3] = molecular target: Retinaldehyde dehydrogenase 3 (Homo sapiens) (UniProt P47895); assay: qHTS for Inhibitors of the Aldehyde Dehydrogenase Family (ALDH1A3) Validation screen (AID 2061312); also: % is scaled to controls: 0 for no effect and ±100 for the full control effect; nearly all actives have a fitted effect of over 45% in size
[4] = molecular target: Aldehyde dehydrogenase, mitochondrial (Homo sapiens) (UniProt P05091); assay: qHTS for Inhibitors of the Aldehyde Dehydrogenase Family (ALDH2) Confirmatory screens (AID 2061303; active = well fitted inhibition curve with a large enough effect; title and protocol of this record describe different tests; also: % is scaled to controls: 0 for no effect and ±100 for the full control effect; nearly all actives have a fitted effect of over 45% in size)
[5] = qHTS for Inhibitors of the Aldehyde Dehydrogenase Family (ALDH1A2, ALDH1A3, ALDH2, ALDH3A1) (AID 2061307); also: test system not described further here; potency is read from the fitted curve at half-maximal effect; nearly all actives have a fitted effect of over 50% in size
[6] = molecular target: Aldehyde dehydrogenase, mitochondrial (Homo sapiens) (UniProt P05091); assay: qHTS for Inhibitors of the Aldehyde Dehydrogenase Family (ALDH2) Primary screen (AID 2061308);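 also: plate controls were vehicle for no effect and reference inhibitor for full effect; nearly all actives have a fitted effect of over 55% in size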
[7] = molecular target: Retinaldehyde dehydrogenase 3 (Homo sapiens) (UniProt P47895); assay: qHTS for Inhibitors of the Aldehyde Dehydrogenase Family (ALDH1A3) Confirmatory screens (AID 2061311); also: potency is read from the fitted curve at half-maximal effect; nearly all actives have a fitted effect of over 60% in size
[8] = molecular target: Retinal dehydrogenase 2 (Homo sapiens) (UniProt O94788); assay: qHTS for Inhibitors of the Aldehyde Dehydrogenase Family (ALDH1A2) Confirmation screens (AID 2061314); also: % is scaled to controls: 0 for no effect and ±100 for the full control effect; nearly all actives have a fitted effect of over 65% in size
[9] = molecular target: Retinaldehyde dehydrogenase 3 (Homo sapiens) (UniProt P47895); assay: qHTS for Inhibitors of the Aldehyde Dehydrogenase Family (ALDH1A3) Primary screen (AID 2061315); also: potency is read from the fitted curve at half-maximal effect
[10] = BET inhibitor-based combinations targeting novel dependencies in MECOM-rearranged (r) AML: SET-2 cell line (AID 2202231); conditions: SET-2 AML cells viability, CellTiter-Glo luminescence, 48 h; viability: active compounds read low, concentration not given here; also: potency is read from the fitted curve at half-maximal effect; nearly all actives have a fitted effect of over 35% in size
How it was run: (§1)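 Luminescent ATP readout (CellTiter-Glo) after 48 hr drug exposure gives viability. Curves span 11 concentrations and are normalized to DMSO and empty wells. Activity is reported as area under the curve and its Z-transform within each cell line.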

[11] = BET inhibitor-based combinations targeting novel dependencies in MECOM-rearranged (r) AML: UCSD-AML1 cell line (AID 2202235); also: potency is read from the fitted curve at half-maximal effect; nearly all actives have a fitted effect of over 40% in size
How it was run: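 Luminescent ATP readout (CellTiter-Glo, 15 min at room temperature) after 48 hr drug exposure gave viability. Dose-response curves, normalized to DMSO and empty-well controls, were summarized as area under the curve and its mean-centred Z-score.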

[12] = BET inhibitor-based combinations targeting novel dependencies in MECOM-rearranged (r) AML: AML-191 cell line (AID 2202236; also: potency is read from the fitted curve at half-maximal effect; nearly all actives have a fitted effect of over 35% in size)
How it was run: as §1

Chain of Cellular tumor antigen p53 (Homo sapiens) (P04637 whole entry, looked up): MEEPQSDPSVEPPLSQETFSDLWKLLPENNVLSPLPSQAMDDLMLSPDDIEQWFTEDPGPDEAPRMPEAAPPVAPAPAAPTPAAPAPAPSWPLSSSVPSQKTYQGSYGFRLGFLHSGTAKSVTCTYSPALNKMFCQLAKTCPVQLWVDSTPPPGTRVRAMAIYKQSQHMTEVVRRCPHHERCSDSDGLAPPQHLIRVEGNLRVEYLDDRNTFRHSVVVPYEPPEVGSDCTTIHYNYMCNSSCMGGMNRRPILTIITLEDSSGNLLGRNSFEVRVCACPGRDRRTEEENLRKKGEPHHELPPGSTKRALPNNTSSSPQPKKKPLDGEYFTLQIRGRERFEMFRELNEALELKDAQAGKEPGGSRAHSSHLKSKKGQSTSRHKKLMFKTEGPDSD

CNC1(C)C2CCC(C2)C1(C)C (centres undefined)
inactive: activation [1] -45.5% | Potency [2] | Potency [3]

COc1ccccc1OCCNCC(O)COc1cccc2[nH]c3ccccc3c12 (centres undefined)
inactive: activation [1] 23.9% and -57.4% | Potency [2] | Potency [3]

CCN(CC)CCNC(=O)c1ccc(NC(C)=O)cc1
inactive: activation [1] 18.6% and -9.2% | Potency [2] | Potency [3]

CC1=C(/C=C/C(C)=C/C=C/C(C)=C/C(=O)Nc2ccc(O)cc2)C(C)(C)CCC1
inactive: activation [1] -39.3% | Potency [2] | Potency [3]

COc1ccc(C(=O)NCc2cccnc2)cc1C(=O)NCc1cccnc1
inactive: activation [1] -12.6% | Potency [2] | Potency [3]

N[C@H](CO)C(=O)O
inactive: activation [1] 9.85% | Potency [2] | Potency [3]

COc1cc2nc(N3CCN(C(=O)c4ccco4)CC3)nc(N)c2cc1OC
inactive: activation [1] 2.51% and 14.7% and 81.5% | Potency [2] | Potency [3]

C[C@H](CS)C(=O)N1CCC[C@H]1C(=O)O
inactive: activation [1] 1.67% and -24.1% | Potency [2] | Potency [3]

C=C(C)C1CC=C(C(=O)O)CC1 (centres undefined)
inactive: activation [1] -6.28% | Potency [2] | Potency [3]

COC(=O)C1=C(C)NC(C)=C(C(=O)OC(C)(C)CN(C)CCC(c2ccccc2)c2ccccc2)C1c1cccc([N+](=O)[O-])c1 (centres undefined)
inactive: activation [1] 17.5% | Potency [2] | Potency [3]

OC[C@H]1O[C@@H](n2cnc3cncnc32)[C@H](O)[C@@H]1O
inactive: activation [1] -14.1% | Potency [2] | Potency [3]

CNCCC=C1c2ccccc2CCc2ccccc21
inactive: activation [1] 33% | Potency [2] | Potency [3]

CNCCc1cnc(CCC(c2ccccc2)c2ccccc2)[nH]1
inactive: activation [1] -38.1% | Potency [2] | Potency [3]

CN(C)CCCN1c2ccccc2Sc2ccc(C(F)(F)F)cc21
inactive: activation [1] 25.1% and 58.3% | Potency [2] | Potency [3]

NC/C=C\C(=O)O
inactive: activation [1] 28.9% | Potency [2] | Potency [3]

CN(C)S(=O)(=O)c1ccc2c(c1)/C(=C/c1cc3c([nH]1)CCCC3)C(=O)N2
active: Potency [1] 6.75 µM
inactive: Potency [2] | Potency [3]

CC(=O)/C(C)=N/O
inactive: activation [1] -2.27% | Potency [2] | Potency [3]

CC(C)(C)c1ccc(C(O)CCCN2CCC(C(O)(c3ccccc3)c3ccccc3)CC2)cc1 (centres undefined)
inactive: activation [1] 5.86% and -0.341% | Potency [2] | Potency [3]

CC[C@H]1OC(=O)[C@H](C)[C@@H](O[C@H]2C[C@@](C)(OC)[C@@H](O)[C@H](C)O2)[C@H](C)[C@@H](O[C@@H]2O[C@H](C)C[C@H](NC)[C@H]2O)[C@](C)(O)C[C@@H](C)CN(C)[C@H](C)[C@@H](O)[C@]1(C)O
inactive: activation [1] -4.2% | Potency [2] | Potency [3]

Cc1c(O)cccc1C(=O)N[C@@H](CSc1ccccc1)[C@H](O)CN1C[C@H]2CCCC[C@H]2C[C@H]1C(=O)NC(C)(C)C
inactive: activation [1] -0.838% | Potency [2] | Potency [3]

Cc1ccc([N+](=O)[O-])cc1S(=O)(=O)N(C)C
inactive: activation [1] -2.98% | Potency [2] | Potency [3]

CNC(=O)[C@H]1O[C@@H](n2cnc3c(NCc4cccc(I)c4)ncnc32)[C@H](O)[C@@H]1O
inactive: activation [1] -36.7% | Potency [2] | Potency [3]

CC(C)(C)NCC(O)c1cc(O)cc(O)c1 (centres undefined)
inactive: activation [1] 2.51% and 8.65% | Potency [2] | Potency [3]

CC[N+](CC)(CC)CC(=O)Nc1c(C)cccc1C
inactive: activation [1] -4.9% | Potency [2] | Potency [3]

CCOC(=O)C1=C(C)NC(C)=C(C(=O)OCC)C1c1c(F)c(F)c(F)c(F)c1F
inactive: activation [1] 26.5% | Potency [2] | Potency [3]

CC(C)NCC(O)COc1ccc(COCCOC(C)C)cc1 (centres undefined)
inactive: activation [1] -8.37% and -9.29% and -8.52% | Potency [2] | Potency [3]

OCCN1CCN(CCCN2c3ccccc3Sc3ccc(Cl)cc32)CC1
inactive: activation [1] -6.69% and -35.6% | Potency [2] | Potency [3]

O=C(NCCN1CCOCC1)c1ccc(Cl)cc1
inactive: activation [1] -2.82% and -8.35% | Potency [2] | Potency [3]

Cc1cccc(C)c1OCC(C)N (centres undefined)
inactive: activation [1] 8.37% and -22.7% | Potency [2] | Potency [3]

Cn1c(=O)c(-c2c(Cl)cccc2Cl)cc2cnc(Nc3ccc(N4CCOCC4)cc3)nc21
inactive: activation [1] -42.1% | Potency [2] | Potency [3]

CCN(CC)c1ncnc2c1ncn2[C@@H]1O[C@H](COP(=O)(O)OP(=O)(O)C(Br)(Br)P(=O)(O)O)[C@@H](O)[C@H]1O
inactive: activation [1] -18.4% | Potency [2] | Potency [3]

Clc1cccc(Cl)c1NC1=NCCN1
inactive: activation [1] -3.23% and -7.34% and -13.7% | Potency [2] | Potency [3]

COc1cc2nc(N3CCN(C(=O)C4COc5ccccc5O4)CC3)nc(N)c2cc1OC (centres undefined)
inactive: activation [1] 6.69% and -16.6% and -33.1% | Potency [2] | Potency [3]

Fc1ccc([C@@H]2CCNC[C@H]2COc2ccc3c(c2)OCO3)cc1
inactive: activation [1] 28.5% and -0.566% and 41.3% | Potency [2] | Potency [3]

C=CCNc1ncnc2ccc(Br)cc12
inactive: activation [1] -43.6% | Potency [2] | Potency [3]

COc1ccc2c(c1)CCC1C2CC[C@@]2(C)C1CC[C@@H]2NCCCCCCN1C(=O)CCC1=O (some centres undefined)
inactive: activation [1] 10.7% | Potency [2] | Potency [3]

C=C1C(=O)O[C@@H]2[C@H]3O[C@]3(C)CCC=C(C)CC[C@@H]12
inactive: activation [1] -45% | Potency [2] | Potency [3]

CCN(CC)CCNC(=O)c1cc(S(C)(=O)=O)ccc1OC
inactive: activation [1] -10% and -17.5% | Potency [2] | Potency [3]

O=C(O)c1cccc(-c2noc(-c3ccccc3F)n2)c1
active: Potency [5] 0.302 µM | Potency [7] 0.159 µM | Potency [9] 0.316 µM | Potency [10] 20.9 µM | Potency [11] 18.6 µM | Potency [12] 20.9 µM
inactive: activation [1] 19.2% and 2.33% and 1.9% | Potency [4] | Potency [6] | Potency [8]
